In PubChem BioAssay (NCATS):
Inconclusive results are not listed. The source made the active and inactive calls. Unless noted, the call rests on the fitted dose curve; in most records, active means well fitted curve in the direction sought with a large enough effect; inconclusive means small, poorly fitted or top-dose-only effect, or another doubt; inactive means no such curve, though single readings can be large; an effect the other way counts as inactive or inconclusive.

Key:
[1] = AP1 Signaling Pathway (AID 357; active means well fitted curve in either direction with a large enough effect, not every such curve was filed as active;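 further: ME-180 reporter cells stimulated with EGF at its EC50 level; on the % scale 0 is the no-effect control and ±100 the full control effect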); details: ME-180 AP-1-bla reporter, EGF-induced, beta-lactamase ratio, 5 h; at 7.69 µM (top of the series) unless noted
In short: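 Modulation of EGF-driven AP-1 transcription was assessed with a beta-lactamase reporter in ME-180 cells. Compound and EC50 EGF were co-incubated 5 hours at 37 °C before 2.5-hour CCF4 loading at room temperature and dual-emission reading.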

[2] = molecular target: Cytochrome P450 1A2 (Homo sapiens) (UniProt P05177); assay: p450-cyp1a2 (AID 410; calls by dose curve; further: potency means the concentration at half of the fitted maximal effect)
In short: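 20nM CYP1A2, 100uM Luciferin-ME (=Km), 100mM KPO4; cpd 10 min RT; +NADPH regen, 60 min RT; stop/detect 20 min; luminescence. Normalized to furafylline 57 uM = full inhibition.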

[3] = NFAT Signaling Pathway (AID 444; active means well fitted curve in either direction with a large enough effect, not every such curve was filed as active;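 further: carbachol stimulus at about its EC50 of 1 µM final; on the % scale 0 is the no-effect control and ±100 the full control effect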); details: Jurkat NFAT-bla M1, carbachol, beta-lactamase ratio, 5 h; at 7.69 µM (top of the series) unless noted
In short: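 Read-out: CCF4 FRET ratio (460 nm/530 nm) after 1 h RT dye loading, used for %activity and AC50 from titration series. Cells: Jurkat NFAT-β-lactamase/M1 line, treated with compound plus 1 uM carbachol for 5 h, 37 °C.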

[4] = Stat Signaling Pathway (AID 446; active means well fitted curve in either direction with a large enough effect, not every such curve was filed as active;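 further: ME-180 cervical cancer cells given 40 pM IL-6 alongside compound; SIE-controlled beta-lactamase reporter measured as 460/530 nm FRET emission ratio; on the % scale 0 is the no-effect control and ±100 the full control effect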); details: ME-180 (cervical carcinoma) SIE beta-lactamase reporter, IL-6 stimulated, 5 h; at 7.69 µM (top of the series) unless noted
In short: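 Normalization used AC90 stimulation (300 pM IL-6) and AC90 inhibition (125 nM pan-JAK inhibitor at 40 pM IL-6). The underlying signal is SIE-driven beta-lactamase in ME-180 cells after 5 h IL-6 exposure with compound.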

[5] = molecular target: Glucocorticoid receptor (Homo sapiens) (UniProt P04150); assay: GR-GFP Redistribution (AID 450;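 active means compounds whose dose series gives a full or clear partial fitted curve of increased nuclear translocation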; further: potency means the concentration at half of the fitted maximal effect); details: U2OS GR-GFP nuclear translocation, laser cytometry, 2 h
[6] = molecular target: Glucocorticoid receptor (Homo sapiens) (UniProt P04150); assay: GR-EFC Redistribution (AID 451; calls by dose curve; further: potency means the concentration at half of the fitted maximal effect); details: CHO-K1 GR-EFC translocation, beta-gal luminescence, 2 h
In short: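 Translocation of GR-ED fusion to nuclear EA restores b-gal, read by luminescence after 1 h room-temperature detection. Engineered CHO-K1 biosensor cells, 1,000/well, exposed 2 h at 37 C to titrations up to 46 uM final.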

[7] = molecular target: Mitogen-activated protein kinase 10 (Mus musculus) (UniProt Q61831); assay: JNK3 AlphaScreen Assay (AID 530; active means well fitted curve in either direction with a large enough effect, not every such curve was filed as active;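 further: kinase came from lysate of stimulated human HepG2 cells; signal reports phosphorylation of biotinylated GST-cJun 1-79 at Ser73 with 10 µM ATP; on the % scale 0 is the no-effect control and ±100 the full control effect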)
In short: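 Kinase buffer: 20 mM Tris-HCl pH 7.6, 10 mM MgCl2, 1 mM DTT, 0.1 mM Na3VO4, 0.01% Tween-20; ATP 10 uM. Substrate biotin-GST-cJun(1-79), enzyme from activated HepG2 lysates. Detection by Ser73 phospho-antibody AlphaScreen.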

[8] = molecular target: 3',5'-cyclic-AMP phosphodiesterase 4B (Homo sapiens) (UniProt Q07343); assay: qHTS Assay for Inhibitors of PDE-IV (AID 607; active means well fitted activation curve with a large enough effect in the main read-out, with a control signal flat, not every such curve was filed as active; further: % of control where 0% means no effect)
In short: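 HEK293 ACTOne cells with CNG channel (1000/well), endogenous PDE4; membrane potential dye, compounds up to 22.9 uM final. Fluorescence Ex 535/Em 590; RO 20-1724 (100 uM final) as reference.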

[9] = qHTS Assay for Lipid Storage Modulators (AID 1519; calls by dose curve); details: Drosophila S3 cells, BODIPY lipid droplet/cell ratio, laser cytometry, cells loaded with oleic acid; for activity change, negative = inhibition: at 57.5 µM (top of the series)
In short: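 Cells seeded at 5,000 per well were treated with compounds over a concentration series and loaded with oleic acid (400 uM, as added). Lipid droplet fluorescence (488 nm excitation, 500-530 nm channel) was read by laser-scanning cytometry and normalized to 20 uM Triacsin C.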

[10] = molecular target: Dual specificity protein kinase CLK4 (Homo sapiens) (UniProt Q9HAZ1); assay: qHTS Assay for Inhibitors of CDC-like Kinase 4 (Kinase-Glo Assay) (AID 1770); further: nearly all actives have a fitted effect of over 65% in size; further: potency means the concentration at half of the fitted maximal effect
In short: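 Recombinant human Clk4 (25 nM) phosphorylated RS repeat peptide (100 uM) with 1 uM ATP in Tris pH 7.5/MgCl2/EGTA/DTT/Triton buffer for 4.5 h at room temperature. Residual ATP was quantified by Kinase-Glo luciferase luminescence.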

[11] = molecular target: Dual specificity protein kinase CLK4 (Homo sapiens) (UniProt Q9HAZ1); assay: qHTS Assay for Inhibitors of CDC-like Kinase 4 (ADP-Glo Assay) (AID 1771); further: nearly all actives have a fitted effect of over 70% in size; further: potency means the concentration at half of the fitted maximal effect
In short: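 25 nM Clk4, 100 uM RS peptide, 1 uM ATP (final); 2 mM MgCl2, 0.5 mM EGTA, 2.5 mM DTT, 0.01% Triton X-100; 1 hr RT. ADP-Glo readout: ATP depletion 45 min, conversion/luciferase 30 min, luminescence.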

[12] = molecular target: Dual specificity protein kinase CLK4 (Homo sapiens) (UniProt Q9HAZ1); assay: qHTS Assay for Inhibitors of CDC-like Kinase 4 (ADP-FP Assay) (AID 1795); further: nearly all actives have a fitted effect of over 60% in size; further: potency means the concentration at half of the fitted maximal effect
In short: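 Recombinant human Clk4 (6.25 nM) phosphorylated RS repeat peptide (100 uM) with 1 uM ATP in Tris pH 7.5/MgCl2/EGTA/DTT/Triton buffer for one hour. ADP was quantified by Transcreener competitive fluorescence polarization against an ADP calibration curve.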

[13] = molecular target: Ubiquitin carboxyl-terminal hydrolase 1 (Homo sapiens) (UniProt O94782); assay: Inhibitors of USP1/UAF1: Pilot qHTS (AID 504865);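 further: rhodamine fluorescence freed from ubiquitin-rhodamine substrate followed over time; top concentration of the series differs between compounds; on the % scale 0 is the no-effect control and ±100 the full control effect; nearly all actives have a fitted effect of over 35% in size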
In short: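 USP1/UAF1 complex (1nM) preincubated with compound 15 min at room temperature, then Ub-Rho substrate (150nM final) added. Fluorescence read kinetically at 480/540 nm, 6 reads every 60 seconds. Buffer: 50mM HEPES pH 7.8, 0.5mM EDTA, 0.1 mg/ml BSA, 1mM TCEP, 0.01% Tween-20.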

[14] = Primary qHTS for small molecule stabilizers of the endoplasmic reticulum resident proteome: Secreted ER Calcium Modulated Protein (SERCaMP) assay (AID 1508630); further: on the % scale 0 is the no-effect control and ±100 the full control effect
In short: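 The SH-SY5Y reporter protocol was run at 3 concentrations up to 38.3 uM (primary) or 11 concentrations (follow-up): 16 h compound, 100 nM thapsigargin for 4 h, then extracellular luciferase luminescence.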

[15] = molecular target: Cytochrome P450 3A4 (Homo sapiens) (UniProt P08684); assay: qHTS Assay for Activators of Cytochrome P450 3A4 (AID 885); further: nearly all actives have a fitted effect of over 65% in size
In short: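 Human CYP3A4 dealkylates Luciferin-PPXE to luciferin, which luciferase detection converts to light. Substrate was at its KM (25uM), buffer 200mM KPO4, reaction 60 min at RT.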

[16] = measured here: cell count channel max response
[17] = measured here: lipid channel max response

Chain of Glucocorticoid receptor (Homo sapiens) (P04150 whole entry, looked up, the tested form may be a part): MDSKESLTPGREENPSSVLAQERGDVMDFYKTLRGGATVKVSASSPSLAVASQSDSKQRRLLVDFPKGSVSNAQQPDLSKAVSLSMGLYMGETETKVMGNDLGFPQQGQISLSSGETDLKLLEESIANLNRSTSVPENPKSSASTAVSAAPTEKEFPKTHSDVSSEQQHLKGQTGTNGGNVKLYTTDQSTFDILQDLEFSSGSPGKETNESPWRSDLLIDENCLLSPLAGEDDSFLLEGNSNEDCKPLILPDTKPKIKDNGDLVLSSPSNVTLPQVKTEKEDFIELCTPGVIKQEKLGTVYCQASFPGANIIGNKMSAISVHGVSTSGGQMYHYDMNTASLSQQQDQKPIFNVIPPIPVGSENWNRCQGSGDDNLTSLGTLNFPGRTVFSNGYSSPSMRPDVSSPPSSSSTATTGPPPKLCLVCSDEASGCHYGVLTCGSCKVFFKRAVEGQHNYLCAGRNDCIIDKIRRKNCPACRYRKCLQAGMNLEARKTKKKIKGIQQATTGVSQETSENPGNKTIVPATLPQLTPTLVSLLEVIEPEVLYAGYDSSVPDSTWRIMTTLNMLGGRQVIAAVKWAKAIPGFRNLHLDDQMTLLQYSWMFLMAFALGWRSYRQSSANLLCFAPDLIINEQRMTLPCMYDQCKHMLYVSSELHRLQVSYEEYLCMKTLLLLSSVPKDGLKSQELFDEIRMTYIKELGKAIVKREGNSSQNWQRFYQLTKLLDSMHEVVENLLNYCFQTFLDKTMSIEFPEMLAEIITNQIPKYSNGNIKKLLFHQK
Chain of Cytochrome P450 1A2 (Homo sapiens) (P05177 whole entry, looked up): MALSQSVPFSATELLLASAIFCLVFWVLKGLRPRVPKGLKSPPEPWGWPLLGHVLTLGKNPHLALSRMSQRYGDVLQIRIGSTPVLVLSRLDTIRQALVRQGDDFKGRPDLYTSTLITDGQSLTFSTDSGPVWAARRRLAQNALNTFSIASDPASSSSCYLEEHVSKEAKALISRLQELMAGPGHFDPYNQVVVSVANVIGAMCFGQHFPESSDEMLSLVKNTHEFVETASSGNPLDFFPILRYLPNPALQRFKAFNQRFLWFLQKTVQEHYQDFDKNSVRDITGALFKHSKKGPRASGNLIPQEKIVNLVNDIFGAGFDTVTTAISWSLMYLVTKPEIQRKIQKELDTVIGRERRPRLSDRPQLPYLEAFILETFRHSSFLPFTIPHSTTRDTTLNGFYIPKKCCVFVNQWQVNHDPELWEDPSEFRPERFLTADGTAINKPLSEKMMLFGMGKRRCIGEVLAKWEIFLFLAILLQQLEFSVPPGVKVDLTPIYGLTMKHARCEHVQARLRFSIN
Chain of Ubiquitin carboxyl-terminal hydrolase 1 (Homo sapiens) (O94782 whole entry, looked up): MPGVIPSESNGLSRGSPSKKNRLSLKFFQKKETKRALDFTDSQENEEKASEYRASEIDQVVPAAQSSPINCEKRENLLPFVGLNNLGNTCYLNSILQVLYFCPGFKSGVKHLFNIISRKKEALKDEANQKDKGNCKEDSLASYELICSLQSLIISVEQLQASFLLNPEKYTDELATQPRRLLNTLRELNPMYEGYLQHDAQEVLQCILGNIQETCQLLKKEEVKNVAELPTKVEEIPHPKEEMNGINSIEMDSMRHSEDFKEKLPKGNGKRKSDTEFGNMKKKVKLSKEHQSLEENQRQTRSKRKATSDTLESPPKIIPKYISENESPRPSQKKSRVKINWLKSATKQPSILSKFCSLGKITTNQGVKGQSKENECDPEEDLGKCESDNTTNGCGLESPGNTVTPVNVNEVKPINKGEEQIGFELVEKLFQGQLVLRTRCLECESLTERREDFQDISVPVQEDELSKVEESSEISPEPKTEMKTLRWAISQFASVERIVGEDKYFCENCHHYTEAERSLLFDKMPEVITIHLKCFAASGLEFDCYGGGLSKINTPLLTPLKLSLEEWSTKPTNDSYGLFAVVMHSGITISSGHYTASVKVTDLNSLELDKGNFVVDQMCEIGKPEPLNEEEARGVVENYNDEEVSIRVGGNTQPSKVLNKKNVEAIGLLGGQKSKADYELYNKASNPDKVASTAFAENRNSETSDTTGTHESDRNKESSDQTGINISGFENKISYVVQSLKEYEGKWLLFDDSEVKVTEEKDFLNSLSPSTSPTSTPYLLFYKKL
Chain of Dual specificity protein kinase CLK4 (Homo sapiens) (Q9HAZ1 whole entry, looked up): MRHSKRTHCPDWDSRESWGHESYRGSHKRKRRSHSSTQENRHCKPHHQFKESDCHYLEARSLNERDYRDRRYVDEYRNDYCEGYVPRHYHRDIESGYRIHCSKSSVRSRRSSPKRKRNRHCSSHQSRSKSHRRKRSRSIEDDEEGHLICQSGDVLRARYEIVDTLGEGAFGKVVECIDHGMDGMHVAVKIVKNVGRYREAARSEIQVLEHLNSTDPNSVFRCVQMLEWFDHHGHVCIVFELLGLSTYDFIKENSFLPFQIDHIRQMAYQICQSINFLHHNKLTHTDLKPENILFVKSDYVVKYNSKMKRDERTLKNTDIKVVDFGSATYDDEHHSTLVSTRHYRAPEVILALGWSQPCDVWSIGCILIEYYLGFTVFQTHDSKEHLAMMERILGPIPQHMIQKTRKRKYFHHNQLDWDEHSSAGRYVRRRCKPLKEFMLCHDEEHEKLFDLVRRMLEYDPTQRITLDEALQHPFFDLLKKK
Chain of Cytochrome P450 3A4 (Homo sapiens) (P08684 whole entry, looked up): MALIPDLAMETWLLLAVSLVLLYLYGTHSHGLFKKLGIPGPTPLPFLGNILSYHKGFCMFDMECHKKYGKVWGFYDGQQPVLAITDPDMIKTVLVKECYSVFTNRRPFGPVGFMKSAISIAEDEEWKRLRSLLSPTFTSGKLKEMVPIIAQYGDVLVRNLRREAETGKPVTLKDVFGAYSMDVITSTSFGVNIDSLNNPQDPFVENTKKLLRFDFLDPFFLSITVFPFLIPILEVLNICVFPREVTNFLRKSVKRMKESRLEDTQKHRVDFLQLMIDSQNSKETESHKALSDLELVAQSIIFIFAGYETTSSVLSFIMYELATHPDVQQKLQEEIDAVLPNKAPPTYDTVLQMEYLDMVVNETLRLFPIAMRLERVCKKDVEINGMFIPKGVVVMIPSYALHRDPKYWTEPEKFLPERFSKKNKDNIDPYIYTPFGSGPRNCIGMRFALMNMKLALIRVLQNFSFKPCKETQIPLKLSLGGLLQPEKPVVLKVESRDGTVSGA
Chain of 3',5'-cyclic-AMP phosphodiesterase 4B (Homo sapiens) (Q07343 whole entry, looked up): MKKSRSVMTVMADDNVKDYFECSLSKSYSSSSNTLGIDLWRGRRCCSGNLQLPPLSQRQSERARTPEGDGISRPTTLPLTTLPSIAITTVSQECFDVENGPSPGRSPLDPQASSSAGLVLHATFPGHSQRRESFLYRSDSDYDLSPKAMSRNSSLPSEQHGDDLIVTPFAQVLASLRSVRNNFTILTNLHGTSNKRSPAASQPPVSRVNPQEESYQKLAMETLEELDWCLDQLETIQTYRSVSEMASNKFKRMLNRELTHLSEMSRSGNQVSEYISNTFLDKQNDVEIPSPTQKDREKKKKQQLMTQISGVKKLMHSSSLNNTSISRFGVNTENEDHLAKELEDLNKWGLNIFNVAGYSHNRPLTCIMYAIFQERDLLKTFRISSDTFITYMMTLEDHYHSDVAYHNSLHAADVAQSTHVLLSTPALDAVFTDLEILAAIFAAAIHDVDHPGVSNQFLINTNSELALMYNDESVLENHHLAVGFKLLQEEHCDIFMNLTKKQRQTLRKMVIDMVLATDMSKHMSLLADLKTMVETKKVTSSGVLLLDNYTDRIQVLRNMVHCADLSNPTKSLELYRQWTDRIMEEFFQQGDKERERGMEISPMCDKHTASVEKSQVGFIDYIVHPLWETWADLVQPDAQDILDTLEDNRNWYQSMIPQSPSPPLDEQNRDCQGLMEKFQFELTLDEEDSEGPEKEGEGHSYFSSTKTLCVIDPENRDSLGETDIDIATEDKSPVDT

Row | SMILES | activity change, negative = inhibition [1] | Potency [2] | activity change, negative = inhibition [3] | activity, negative = inhibition [4] | Potency [5] | Potency [6] | outcome [7] | Potency [8] | activity change, negative = inhibition [9] | max response [9, 16] | max response [9, 17] | Potency [10] | Potency [11] | Potency [12] | Potency [13] | Potency [14] | Potency [15]
1 | O=c1cnc2cnc(Oc3cccc(Cl)c3)nc2n1C[C@H]1CCCO1 | -1.71% (inactive) | 5.01 µM (active) | 1.72% (inactive) | -13.3% (inactive) | > 9.22 µM (inactive) | > 46 µM (inactive) | inactive | inactive | 5.57% (inactive) | 22.7% | 29.8% | inactive | inactive | inactive | inactive | inactive | –
2 | O=c1cnc2cnc(N3CCOCC3)nc2n1CCc1ccccc1 | -4.12% (inactive) | 3.16 µM (active) | -13.2% (inactive) | -10.2% (inactive) | > 9.22 µM (inactive) | – | inactive | – | 3.67% (inactive) | 1.44% | 3.8% | 7.08 µM (active) | 7.94 µM (active) | 8.91 µM (active) | inactive | inactive | inactive
3 | COc1cccc(Cn2c(=O)c(-c3cccs3)nc3cnc(N(C)C)nc32)c1 | -9.34% (inactive) | 15.8 µM (active) | 23.2% (inactive) | 11.2% (inactive) | > 9.22 µM (inactive) | > 46 µM (inactive) | inactive | inactive | 3.91% (inactive) | 25.6% | 27.3% | inactive | inactive | inactive | inactive | inactive | inactive
